# Results published in PubChem BioAssay (Tox21).
# Unmarked numbers belong to inactive results. Records with an inconclusive call do not appear. A call without a number means that no potency is given here. Activity calls are given as the source filed them. Calls follow the shape of the dose curve; as a rule, active = well fitted curve in the direction sought with a large enough effect in the repeat runs; inconclusive = weak or mixed curves; inactive = no such curve, though single readings can be large; an effect the other way counts as inactive or inconclusive.
# Key:
# [1] = qHTS RealTime-Glo MT Cell Viability Assay in HepG2 cells - 24 hour (AID 1224867); also: nearly all actives have a fitted effect of over 50% in size
# In short: (§1)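 Cell number in HepG2 cultures estimated from NanoLuc luminescence generated by metabolic reduction of a prosubstrate by living cells. The homogeneous, nonlytic format allowed repeated reads at 0, 8, 16, 24, 32 and 40 h of compound exposure.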
# [2] = qHTS RealTime-Glo MT Cell Viability Assay in HEK293 cells - 32 hour (AID 1224868); also: top concentration of the series differs between compounds; nearly all actives have a fitted effect of over 50% in size
# In short: (§2)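 Homogeneous bioluminescent viability format in HEK293 cells (600 cells/well). Following 5 h at 37 C/5% CO2, 23 nL compound was pintooled; the signal was measured repeatedly during 40 h incubation.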
# [3] = A CellTox Green Cytotoxicity Assay to monitor cytotoxicity in HEK293 cells - 0 hour (AID 1224869); also: nearly all actives have a fitted effect of over 50% in size
# In short: (§3)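 Real-time, in one plate: 600 HEK293 cells/well with dead-cell DNA dye, pinned compound after 5 h, 37 C incubation over 40 h; viable cells give no appreciable fluorescence.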
# [4] = qHTS RealTime-Glo MT Cell Viability Assay in HEK293 cells - 16 hour (AID 1224872); also: top concentration of the series differs between compounds; nearly all actives have a fitted effect of over 50% in size
# In short: as §2
# [5] = qHTS RealTime-Glo MT Cell Viability Assay in HepG2 cells - 8 hour (AID 1224873); also: nearly all actives have a fitted effect of over 55% in size
# In short: (§4)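 Real-time viability: cells seeded at 600 per well together with NanoLuc and cell-permeant prosubstrate, compounds added after 5 h incubation. Luminescence tracked at 0, 8, 16, 24, 32 and 40 h of exposure.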
# [6] = qHTS RealTime-Glo MT Cell Viability Assay in HEK293 cells - 40 hour (AID 1224874); conditions: RealTime-Glo luminescence; max response: active compounds read low; also: nearly all actives have a fitted effect of over 50% in size
# In short: (§5)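 Kinetic, non-lysing viability readout. Seed HEK293 (600/well) with reagent, incubate 5 h at 37 C/5% CO2, pin 23 nL compound in DMSO, incubate at 37 C, read luminescence at 0, 8, 16, 24, 32, 40 h.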
# [7] = A CellTox Green Cytotoxicity Assay to monitor cytotoxicity in HEK293 cells - 24 hour (AID 1224875); also: series mostly up to about 77 µM; nearly all actives have a fitted effect of over 45% in size
# In short: as §3
# [8] = A CellTox Green Cytotoxicity Assay to monitor cytotoxicity in HepG2 cells - 16 hour (AID 1224876); also: nearly all actives have a fitted effect of over 45% in size
# In short: (§6)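 Cytotoxicity was tracked as dead-cell DNA fluorescence in HepG2 cells treated with test compounds at 37 C; each time-point value comes from one kinetic series spanning 0, 8, 16, 24, 32 and 40 h.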
# [9] = qHTS RealTime-Glo MT Cell Viability Assay in HepG2 cells - 32 hour (AID 1224877); also: nearly all actives have a fitted effect of over 55% in size
# In short: as §1
# [10] = A CellTox Green Cytotoxicity Assay to monitor cytotoxicity in HepG2 cells - 24 hour (AID 1224878); also: nearly all actives have a fitted effect of over 45% in size; also: potency is read from the fitted curve at half-maximal effect
# In short: as §6
# [11] = qHTS RealTime-Glo MT Cell Viability Assay in HEK293 cells - 0 hour (AID 1224880); also: top concentration of the series differs between compounds; nearly all actives have a fitted effect of over 45% in size
# In short: as §5
# [12] = A CellTox Green Cytotoxicity Assay to monitor cytotoxicity in HEK293 cells - 32 hour (AID 1224881); also: nearly all actives have a fitted effect of over 40% in size
# In short: as §3
# [13] = A CellTox Green Cytotoxicity Assay to monitor cytotoxicity in HepG2 cells - 0 hour (AID 1224882); also: nearly all actives have a fitted effect of over 35% in size
# In short: as §6
# [14] = A CellTox Green Cytotoxicity Assay to monitor cytotoxicity in HepG2 cells - 32 hour (AID 1224883); also: nearly all actives have a fitted effect of over 50% in size
# In short: as §6
# [15] = A CellTox Green Cytotoxicity Assay to monitor cytotoxicity in HEK293 cells - 8 hour (AID 1224884); also: nearly all actives have a fitted effect of over 35% in size
# In short: as §3
# [16] = qHTS RealTime-Glo MT Cell Viability Assay in HepG2 cells - 16 hour (AID 1224885); also: nearly all actives have a fitted effect of over 50% in size
# In short: as §1
# [17] = A CellTox Green Cytotoxicity Assay to monitor cytotoxicity in HEK293 cells - 40 hour (AID 1224871); also: nearly all actives have a fitted effect of over 45% in size
# In short: as §3
# [18] = A CellTox Green Cytotoxicity Assay to monitor cytotoxicity in HepG2 cells - 40 hour (AID 1224879); also: nearly all actives have a fitted effect of over 40% in size
# In short: as §6
# [19] = qHTS RealTime-Glo MT Cell Viability Assay in HepG2 cells - 40 hour (AID 1224870); also: nearly all actives have a fitted effect of over 50% in size
# In short: as §4
smiles,measurement,setting,value
CCOC(=O)CC#N,outcome,[1],inactive
same,Potency,[2],inactive
same,Potency,[3],inactive
same,Potency,[4],inactive
same,outcome,[5],inactive
same,max response,[6],-0.316%
same,Potency,[7],inactive
same,Potency,[8],inactive
same,outcome,[9],inactive
same,Potency,[10],inactive
same,outcome,[11],inactive
same,Potency,[12],inactive
same,Potency,[13],inactive
same,Potency,[14],inactive
same,Potency,[15],inactive
same,outcome,[16],inactive
Nc1cc(Cl)cc(S(=O)(=O)O)c1O,outcome,[1],inactive
same,Potency,[2],inactive
same,Potency,[3],inactive
same,Potency,[4],inactive
same,max response,[6],-4.63%
same,outcome,[9],inactive
same,Potency,[10],inactive
same,outcome,[11],inactive
same,Potency,[12],inactive
same,Potency,[13],inactive
same,Potency,[14],inactive
COc1ccc(N=Nc2cc(C)c(N=Nc3ccc(S(=O)(=O)O)cc3)cc2OC)cc1,outcome,[1],inactive
same,Potency,[2],inactive
same,Potency,[3],inactive
same,Potency,[17],inactive
same,Potency,[4],inactive
same,outcome,[5],inactive
same,max response,[6],-2.91%
same,Potency,[7],inactive
same,Potency,[8],inactive
same,outcome,[9],inactive
same,Potency,[10],inactive
same,Potency,[18],inactive
same,Potency,[12],inactive
same,Potency,[13],inactive
same,Potency,[14],inactive
same,Potency,[15],inactive
CCOC(=O)CC(CC(=O)OCC)(OC(C)=O)C(=O)OCC,outcome,[1],inactive
same,Potency,[2],inactive
same,Potency,[3],inactive
same,Potency,[17],inactive
same,Potency,[4],inactive
same,outcome,[5],inactive
same,max response,[6],-6.27%
same,Potency,[7],inactive
same,Potency,[8],inactive
same,outcome,[9],inactive
same,Potency,[18],inactive
same,outcome,[11],inactive
same,Potency,[12],inactive
same,Potency,[13],inactive
same,Potency,[14],inactive
same,Potency,[15],inactive
same,outcome,[16],inactive
COc1cc2c(Nc3ccc(Br)cc3F)ncnc2cc1OCC1CCN(C)CC1,outcome,[1],inactive
same,Potency,[2],inactive
same,Potency,[3],inactive
same,outcome,[19],inactive
same,Potency,[4],inactive
same,max response,[6],6.99%
same,Potency,[7],inactive
same,outcome,[9],inactive
same,Potency,[18],inactive
same,outcome,[11],inactive
same,Potency,[12],inactive
same,Potency,[13],inactive
same,Potency,[14],inactive
same,outcome,[16],inactive
Cc1ccccc1N1CCN(CCc2nnc3n2CCCC3)CC1,outcome,[1],inactive
same,Potency,[2],inactive
same,outcome,[19],inactive
same,Potency,[4],inactive
same,outcome,[5],inactive
same,max response,[6],-6.94%
same,Potency,[7],inactive
same,Potency,[8],inactive
same,outcome,[9],inactive
same,Potency,[10],inactive
same,Potency,[18],inactive
same,outcome,[11],inactive
same,Potency,[12],inactive
same,Potency,[14],inactive
same,Potency,[15],inactive
same,outcome,[16],inactive
COC(/C=C(\C)CCC=C(C)C)OC,outcome,[1],inactive
same,Potency,[2],inactive
same,outcome,[19],inactive
same,Potency,[17],inactive
same,Potency,[4],inactive
same,outcome,[5],inactive
same,max response,[6],4.55%
same,Potency,[8],inactive
same,Potency,[10],inactive
same,Potency,[18],inactive
same,outcome,[11],inactive
same,Potency,[12],inactive
same,Potency,[13],inactive
same,Potency,[14],inactive
same,Potency,[15],inactive
same,outcome,[16],inactive
O=C1OC(=O)c2ccccc21,outcome,[1],inactive
same,Potency,[2],inactive
same,outcome,[19],inactive
same,Potency,[17],inactive
same,Potency,[4],inactive
same,outcome,[5],inactive
same,max response,[6],-12.4%
same,Potency,[7],inactive
same,Potency,[8],inactive
same,outcome,[9],inactive
same,Potency,[10],inactive
same,Potency,[18],inactive
same,outcome,[11],inactive
same,Potency,[12],inactive
same,Potency,[13],inactive
same,Potency,[14],inactive
same,Potency,[15],inactive
same,outcome,[16],inactive
Cc1oc(=O)oc1CN1CCN(c2cc3c(cc2F)c(=O)c(C(=O)O)c2n3C(C)S2)CC1 (stereo not drawn),outcome,[1],inactive
same,Potency,[2],inactive
same,Potency,[3],inactive
same,outcome,[19],inactive
same,Potency,[4],inactive
same,outcome,[5],inactive
same,max response,[6],5.9%
same,Potency,[7],inactive
same,outcome,[9],inactive
same,Potency,[10],535 nM (active)
same,outcome,[11],inactive
same,Potency,[12],inactive
same,Potency,[13],inactive
same,Potency,[15],inactive
same,outcome,[16],inactive
CO[Si](CCCCl)(OC)OC,outcome,[1],inactive
same,Potency,[2],inactive
same,outcome,[19],inactive
same,Potency,[17],inactive
same,Potency,[4],inactive
same,outcome,[5],inactive
same,max response,[6],28.4%
same,Potency,[7],inactive
same,Potency,[8],inactive
same,outcome,[9],inactive
same,Potency,[10],inactive
same,Potency,[18],inactive
same,outcome,[11],inactive
same,Potency,[12],inactive
same,Potency,[13],inactive
same,Potency,[14],inactive
same,Potency,[15],inactive
CC(C)COC(=O)CC(C(=O)OCC(C)C)S(=O)(=O)O (stereo not drawn),outcome,[1],inactive
same,Potency,[2],inactive
same,Potency,[3],inactive
same,Potency,[17],inactive
same,Potency,[4],inactive
same,outcome,[5],inactive
same,max response,[6],-3.15%
same,Potency,[7],inactive
same,Potency,[8],inactive
same,outcome,[9],inactive
same,Potency,[10],inactive
same,Potency,[18],inactive
same,outcome,[11],inactive
same,Potency,[12],inactive
same,Potency,[14],inactive
same,Potency,[15],inactive
same,outcome,[16],inactive
C=C(C)[C@@H]1CC[C@@H](C)C[C@@H]1O,outcome,[1],inactive
same,Potency,[2],inactive
same,Potency,[3],inactive
same,outcome,[19],inactive
same,Potency,[4],inactive
same,max response,[6],0.357%
same,Potency,[7],inactive
same,Potency,[8],inactive
same,outcome,[9],inactive
same,Potency,[10],inactive
same,Potency,[18],inactive
same,outcome,[11],inactive
same,Potency,[12],inactive
same,Potency,[13],inactive
same,Potency,[14],inactive
same,Potency,[15],inactive
same,outcome,[16],inactive
BrC/C=C/CBr,"activity change, negative = cytotoxicity",[1],3.48% [at 15.8 µM]
same,"activity change, negative = cytotoxic",[2],-0.679% [at 15.8 µM]
same,cytotoxicity,[3],0.203% [at 15.8 µM]
same,cytotoxicity increase,[17],1.51% [at 15.8 µM]
same,"activity change, negative = cytotoxicity",[4],1.42% [at 15.8 µM]
same,"viability change, negative = cytotoxic",[5],2.32% [at 15.8 µM]
same,max response,[6],-1.67%
same,activity change,[7],"2.67% [at 15.8 µM, active compounds read high]"
same,cytotoxicity increase,[8],-13.9% [at 15.8 µM]
same,"activity change, negative = cytotoxic",[9],-0.147% [at 15.8 µM]
same,cytotoxicity,[10],-16.1% [at 15.8 µM]
same,cytotoxicity increase,[18],-17.2% [at 15.8 µM]
same,"activity change, negative = cytotoxicity",[11],-1.92% [at 15.8 µM]
same,cytotoxicity increase,[12],-1.01% [at 15.8 µM]
same,cytotoxicity,[13],-11.8% [at 15.8 µM]
same,cytotoxicity increase,[14],-16.5% [at 15.8 µM]
same,cytotoxicity increase,[15],1.66% [at 15.8 µM]
same,"activity change, negative = cytotoxic",[16],4.65% [at 15.8 µM]
CC1=CC[C@H](CC=O)C1(C)C,outcome,[1],inactive
same,Potency,[2],inactive
same,Potency,[3],inactive
same,Potency,[17],inactive
same,Potency,[4],inactive
same,outcome,[5],inactive
same,max response,[6],1.6%
same,Potency,[7],inactive
same,Potency,[8],inactive
same,outcome,[9],inactive
same,outcome,[11],inactive
same,Potency,[12],inactive
same,Potency,[13],inactive
same,Potency,[14],inactive
same,Potency,[15],inactive
same,outcome,[16],inactive
C=COCCOCCOC=C,outcome,[1],inactive
same,Potency,[2],inactive
same,Potency,[3],inactive
same,Potency,[17],inactive
same,Potency,[4],inactive
same,outcome,[5],inactive
same,max response,[6],-1.05%
same,Potency,[7],inactive
same,Potency,[8],inactive
same,outcome,[9],inactive
same,Potency,[10],inactive
same,outcome,[11],inactive
same,Potency,[12],inactive
same,Potency,[13],inactive
same,Potency,[14],inactive
same,Potency,[15],inactive
same,outcome,[16],inactive
CNC(=O)NC,outcome,[1],inactive
same,Potency,[2],inactive
same,outcome,[19],inactive
same,Potency,[17],inactive
same,Potency,[4],inactive
same,outcome,[5],inactive
same,max response,[6],1.12%
same,Potency,[7],inactive
same,Potency,[8],inactive
same,outcome,[9],inactive
same,Potency,[10],inactive
same,Potency,[18],inactive
same,outcome,[11],inactive
same,Potency,[12],inactive
same,Potency,[13],inactive
same,Potency,[14],inactive
same,Potency,[15],inactive
